FXN GAA850 act: activators of GAA850 frataxin (FXN) promoter; HEK293 lucGAA850 FXN promoter luciferase reporter, 24 h; percent of 10 µM SAHA response; activation, % at 6 µM; 360,000 compounds, 0.56% hits; AID 540364;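 active = activation above the average of all compounds screened plus 3 SD, cutoff fixed separately per campaign, cut at about 7.5% in these data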;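 note: 0% = DMSO wells and 100% = 10 µM SAHA wells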
SMARCA2 act: SMARCA2 function activation, primary screen; MG213 cells, MMTV-luciferase reporter, dexamethasone, overnight; activation, % at 9.1 µM; 370,000 compounds, 1% hits; AID 652017; in the data active = activation above about 7.8%;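 note: 0% = vehicle wells and 100% = reference activator wells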
KLK7 zymogen act: activates the human kallikrein-7 zymogen; activation, % at 7 µM; purified proKLK7, EDANS-DABCYL substrate fluorescence; 100% is mature enzyme control, 0% vehicle; P49862; 370,000 compounds, 0.9% hits;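 active = activation above the mean of all tested compounds plus 3 SD, computed per campaign excluding outliers beyond control limits, cut at about 13% in these data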
FAS TE block: blocks the thioesterase domain of human fatty acid synthase | P49327 | recombinant FAS-TE, OMFH fluorogenic substrate, fluorescence endpoint | inhibition, % at 15 µM | 360,000 compounds, 0.67% hits;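 active = compounds whose normalised, plate-corrected inhibition of enzyme fluorescence in the single-dose primary screen is 50% or more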;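 note: 0% = DMSO with enzyme and 100% = substrate without enzyme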
SMARCA2 conf: confirmation of SMARCA2 (BRM) function activators; 3,500 compounds, 30% hits; shares compounds with SMARCA2 act; activation, % at 9.1 µM; MG213 cells, MMTV-luciferase with dexamethasone, luminescence, overnight; MG213 cells expressing E1A, Rb sequestered; DMSO wells 0%, reference activator 100%;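 active = activation above its plate's cutoff, the mean activation of tested wells plus 3 SD, cut at about 7.9% in these data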
GAL4-VP16 Luc: counter-screen for SMARCA2 activators: GAL4-VP16 luciferase reporter activation. shares compounds with SMARCA2 act. HEK293 GAL4-VP16 pG5luc reporter, luciferase luminescence; scaled: DMSO wells 0%, SAHA wells 100%. activation, % at 9.1 µM. 3,500 compounds, 41% hits. AID 686939;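 active = activation above the solvent-only control well mean plus 3 SD, averaged across control plates, cut at about 5.2% in these data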
* = called active by the depositor; . = not tested or not shown. Shown are actives, neighbours in structure and some others; about 2.9% of the full set was active somewhere.

SMILES | FXN GAA850 act | SMARCA2 act | KLK7 zymogen act | FAS TE block | SMARCA2 conf | GAL4-VP16 Luc
CN(Cc1ccccc1)C(=O)c1ccccc1C(=O)OCC(=O)N(Cc1ccccc1)C(C)(C)C | -7 | -3 | 0 | 17 | . | .
COc1ccc(C(=O)O/N=C(\N)c2ccccc2)cc1OC | 5 | 7 | 0 | 0 | . | .
CCCC(=O)Nc1nnc(SCC(=O)N2CCCCC2)s1 | 0 | -1 | 0 | -5 | . | .
Cc1cccc(NC(=S)NNC(=O)c2csc(C)c2)c1 | 5 | 9.2* | 0 | -9 | 8.0* | 7.5*
CCOc1ccccc1NC(=O)CSc1n[nH]c(N)n1 | 0 | -1 | 0 | -12 | . | .
CC(=O)Nc1ccc2c(c1)OCO2 | 2 | 0 | 0 | -10 | . | .
Cc1cc(N/N=C/c2cccc(Br)c2)nc2ccccc12 | 6 | 12* | -10 | -5 | 4 | 7.8*
CCOc1nnc(C)c2c(C)n(-c3ccc(Cl)cc3)nc12 | 3 | 1 | 0 | -5 | . | .
COc1ccc(NC(=O)n2nc(OC(=O)c3cccs3)cc2N)cc1 | 3 | 9.1* | -1 | 16 | 3 | 2
O=C(c1[nH]ncc1-c1cccc(Br)c1)C1CO1 (stereo unspecified) | 3 | 11* | 0 | -25 | 12* | 0
O=C(NC(=S)Nc1ncc(Br)cc1Br)c1cncc(Br)c1 | 1 | 3 | 1 | -2 | . | .
Cc1cc(/C(N)=N/OC(=O)c2cccc(Cl)c2)no1 | 2 | 13* | 0 | -2 | 4 | 1
O=c1cc(-c2ccc(O)c(O)c2)oc2c1ccc1ccccc12 | 3 | -3 | 1 | 18 | . | .
CCC(=O)Nc1ccc(NC(=S)NC(=O)c2cc3ccccc3o2)cc1 | 4 | 2 | 0 | -1 | . | .
CC(C)c1ccc(/C=N/NC(=O)c2c(Cl)cnn2C)cc1 | 5 | 11* | 0 | -8 | 15* | 4
Clc1ccc2nc(-c3cccc(Br)c3)c(Cc3ccsc3)n2c1 | . | 8.9* | 0 | 8 | 4 | 1
CCCC(=O)Nc1nnc(SCC)s1 | 2 | 8.5* | 0 | -12 | 3 | 2
Oc1[nH]c(N=C2N=c3ccccc3=N2)c2ccccc12 | 1 | 14* | 0 | -4 | 7 | 37*
COc1ccc(Cn2ccc3ccc(-c4ccc5ccn(Cc6ccc(OC)cc6)c5c4)cc32)cc1 | . | -2 | -1 | . | . | .
Brc1ccc2nc(-c3ccco3)c(Cc3ccccc3)n2c1 | . | 10* | 0 | 11 | 7 | 1
Cc1cc(C(=O)O)cc(S(=O)(=O)Nc2c(C)nn(C)c2C)c1C | 1 | 9.4* | 0 | -4 | -2 | 0
COc1cc2c3nnc(-c4ccccc4)c-3cn(Cc3ccccc3F)c2cc1OC | . | 9.9* | -27 | . | 18* | 2
CCN(CC)S(=O)(=O)c1ccc(NC(=O)CCC2CCCCC2)cc1 | 0 | 9.4* | 0 | 24 | 5 | 1
Cc1cccc(C(=O)O/N=C(\N)c2ccc(Br)cc2)c1 | 0 | 2 | 0 | 3 | . | .
Cc1cccc(/C(N)=N/OC(=O)c2ccoc2C)c1 | 4 | 8.1* | 0 | -3 | 13* | 13*
SMILES | FXN GAA850 act | SMARCA2 act | KLK7 zymogen act | FAS TE block | SMARCA2 conf | GAL4-VP16 Luc
O=C(N/N=C/c1cccs1)c1ccccn1 | 5 | 10* | 0 | -9 | 9.6* | 8.9*
COc1ccc(C(=O)N2CCN(C)C(=O)[C@@H]2C)cc1OC1CCN(C(C)=O)CC1 | -1 | 5 | 1 | -4 | . | .
CCOc1ccc(NS(=O)(=O)c2ccc3[nH]c(=O)oc3c2)cc1 | -1 | 2 | 0 | -6 | . | .
CCSc1nnc(NC(=O)c2cccc3ccccc23)s1 | 0 | 0 | 1 | -4 | . | .
C(=NN=C(NN=Cc1cccs1)NN=Cc1cccs1)c1cccs1 | 1 | 12* | -1 | 13 | -2 | 5
CCOC(=O)C1CCN(C(=O)Cn2cnc3sc(C)c(S(=O)(=O)N4CCC(C)CC4)c3c2=O)CC1 | 0 | 8.1* | 0 | 29 | -2 | -1
Cc1cccc(C(=O)O/N=C(\N)c2ccc(Cl)cc2)c1 | 4 | 9.0* | 0 | 3 | 8 | 5
